# Source: PubChem (ICCB-Longwood Screening Facility, Harvard Medical School)
# VACV E9 pol inh: inhibitors of vaccinia virus processive DNA synthesis (E9 polymerase); in vitro processive DNA synthesis, absorbance read-out; hits give low values; normalized absorbance, % (test concentration not listed); hit rate 0.94% among 46,000; in the data active = normalized absorbance mostly below about 85%, no sharp cut-off; inactive = mostly above about 86%
# The depositor's hits bear a star. The sample as a whole holds a higher share of hits than the screen did.
SMILES,VACV E9 pol inh
CCC(=O)OCC(=O)Nc1ccc(Br)cc1Br,102
c1ccc(-c2cn3c4ccccc4n(CCN4CCCCC4)c3n2)cc1,59*
COC(=O)c1ccccc1NC(=O)CSc1nc2ccccc2s1,100
CCCC(=O)Nc1sccc1C#N,108
Clc1ccc2oc(-c3ccccc3)cc(=NCc3cccnc3)c2c1,66*
O=C(NCCCN1CCCCC1)c1ccc2c(c1)sc1nc(-c3ccccc3)cn12,58*
CCCN(CCC)C(=O)CCn1c(=O)oc2ccccc21,99
COc1ccc2cc3cc(C(=O)NCCN4CCN(c5ccccc5F)CC4)oc3nc2c1,96
CN(C)CCNC(=O)Cn1ncc2c(Cl)cccc21,84
O=C(O)c1cc(-c2ccco2)nc2ccc(Br)cc12,87
Cc1cccc(C)c1N1C(=O)CSC1=O,91
Cn1c2ccccc2c2c3c(c4c5ccccc5n(CCC#N)c4c21)CNC3=O,98
O=C(NCCCN1CCCCC1)c1ccc2nc(N3CCCCC3)sc2c1,97
COc1ccccc1C1CC(=O)Nc2cc3c(cc21)CCC3 (centres undefined),105
CS[C@H](C)[C@H](OC(C)=O)C(=O)N(C)CCN(C)C (tested in a mixture with another compound),15*
COc1cccc(N(Cc2ccc(C)cc2)C2=NC3CS(=O)(=O)CC3S2)c1 (centres undefined),68*
COc1ccc2c(c1OC)CN(C)CCc1cc3c(cc1C(O)C2)OCO3 (centres undefined),110
CC1=CC(C)C(C2OCC(C)CO2)C(C)C1 (centres undefined),104
CC(=O)Nc1sccc1C(=O)O,92
CC12CC3(C(=O)O)C1CCC23C (centres undefined),106
COc1ccc(C2OC(=O)CC2C(=O)NC2CCCC2)cc1OC (centres undefined),99
Cc1cc2ccccc2c(=O)n1CC(=O)Nc1ccc(C(C)C)cc1,108
CC(C)N1CCN(C(=O)c2ccco2)CC1,105
CSCc1cc(=O)[nH]c(C)n1,119
O=C1CC(c2ccccc2)SC(c2ccccc2)C1 (centres undefined),100
SMILES,VACV E9 pol inh
CCCn1c(CCNC(=O)c2ccccc2)nc2ccccc21,98
CC(=O)Nc1ccc(N=Cc2ccc(OC(=O)c3ccccc3Br)cc2O)cc1,82*
Clc1cccc(-n2cc(-c3ccccc3)c3c(NCC4CCCO4)ncnc32)c1 (centres undefined),102
CCc1cccc2c(=O)c(CN(C)C)c(C)[nH]c12,83
O=S(=O)(c1ccc(F)cc1)N1CCN=C1SCc1ccc(F)cc1,115
COc1ccc2cc3cc(C(=O)NCCC(C)C)sc3nc2c1,102
Nc1cc(=O)n(Cc2ccccc2)c(=O)n1-c1ccccc1,96
CC1=CC(=O)C(N(C)c2ccccc2)=CC1=O,101
CC1CCCC(C)N1C(=O)COC(=O)C1CC1 (centres undefined),106
CC1CC(C)CN(C(=O)c2cc3c(s2)CCCC3)C1 (centres undefined),97
CCc1ccc(OCC(O)CN2CCCCC2)cc1 (centres undefined),95
CC[n+]1ccc(C)c2ccccc21,99
N#CCOc1ccc2c(C#N)c3ccccn3c2c1,106
O=C(O)CNC(=O)c1cc(-c2ccc(Cl)cc2)nc2ccccc12,99
C=CCSc1nc2ccc(N=Cc3cc(Cl)ccc3O)cc2s1,107
Oc1cccc(-c2nc(-c3ccccc3)c3ccccn23)c1,85
O=C(NCC1CCCO1)Nc1ccc(Cl)cc1 (centres undefined),80
CCOC(=O)Nc1ccc(Br)cc1C(NCC(=O)OC)c1ccccc1 (centres undefined),98
CCCn1c(CCC(=O)Nc2ccccc2)nc2cccnc21,100
O=C(O)c1cccc(N2C(=O)CCC2=O)c1,101
N#CSCC(=O)c1cccs1,61*
Cc1cccc(N(Cc2cc(=O)n3ccccc3n2)C2=NC3CS(=O)(=O)CC3S2)c1 (centres undefined),101
CCS(=O)(=O)N1CCN=C1SCc1cccc2ccccc12,29*
COc1ccc(-c2noc(CC(=O)N3CCC(C)CC3)n2)cc1,88
CN(C)CCN(Cc1ccccc1)Cc1ccc(Cl)cc1,100
SMILES,VACV E9 pol inh
Fc1ccc(N=Cc2ccc3ncccc3c2)cc1F,91
CO[C@@]1(NC(=O)C(C(=O)O)c2ccc(O)cc2)C(=O)N2C(C(=O)O)=C(CSc3nnnn3C)CO[C@@H]21 (some centres undefined),8.0*
CCOC(=O)c1ccc(N(C)C)c2c(N(C)C)cccc12,108
Nc1nc2ccccc2n1CCN1CCCCC1,100
COc1ccc(Nc2cc(C(=O)N3CCc4ccccc4C3)c3ccccc3n2)c(OC)c1,101
NNC(=O)c1nnn(-c2nonc2N)c1CN1CCCCC1,98
NC(=O)c1ccc(-c2nnc(-c3ccccc3)o2)cc1,94
O=C1c2c(O)ccc(O)c2C(=O)c2c(NCCNCCO)ccc(NCCNCCO)c21,7.8*
COc1ccc2c(c1)C(=O)C(CC1(O)C(=O)Nc3ccccc31)CC2 (centres undefined),100
